According to article PMC7883291:

Legend:
Assay in all cases: cross-link between two proteins; cross-linking mass spectrometry
[1] = molecular target: Acyl carrier protein, mitochondrial (UniProt P52505)
[2] = molecular target: NADH dehydrogenase [ubiquinone] 1 beta subcomplex subunit 11, mitochondrial (UniProt Q8HXG5)
[3] = molecular target: T1, Cytochrome b-c1 complex subunit 2, mitochondrial (UniProt P23004)
T1 sequence: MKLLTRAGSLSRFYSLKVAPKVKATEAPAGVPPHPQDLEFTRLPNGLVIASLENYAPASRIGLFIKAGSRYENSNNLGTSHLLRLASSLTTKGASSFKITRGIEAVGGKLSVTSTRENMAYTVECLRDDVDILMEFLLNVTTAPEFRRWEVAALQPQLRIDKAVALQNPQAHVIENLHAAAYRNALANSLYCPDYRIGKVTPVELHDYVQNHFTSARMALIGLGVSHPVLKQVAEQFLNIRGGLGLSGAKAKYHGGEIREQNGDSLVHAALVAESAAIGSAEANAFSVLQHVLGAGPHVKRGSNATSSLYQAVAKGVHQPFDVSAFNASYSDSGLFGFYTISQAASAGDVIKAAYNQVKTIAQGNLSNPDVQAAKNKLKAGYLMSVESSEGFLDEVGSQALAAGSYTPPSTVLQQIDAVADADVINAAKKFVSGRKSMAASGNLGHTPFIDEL

[4] = molecular target: NADH dehydrogenase [ubiquinone] 1 alpha subcomplex subunit 9, mitochondrial (UniProt P34943)
Chain of NADH dehydrogenase [ubiquinone] 1 alpha subcomplex subunit 9, mitochondrial (P34943 whole entry, one chain of several): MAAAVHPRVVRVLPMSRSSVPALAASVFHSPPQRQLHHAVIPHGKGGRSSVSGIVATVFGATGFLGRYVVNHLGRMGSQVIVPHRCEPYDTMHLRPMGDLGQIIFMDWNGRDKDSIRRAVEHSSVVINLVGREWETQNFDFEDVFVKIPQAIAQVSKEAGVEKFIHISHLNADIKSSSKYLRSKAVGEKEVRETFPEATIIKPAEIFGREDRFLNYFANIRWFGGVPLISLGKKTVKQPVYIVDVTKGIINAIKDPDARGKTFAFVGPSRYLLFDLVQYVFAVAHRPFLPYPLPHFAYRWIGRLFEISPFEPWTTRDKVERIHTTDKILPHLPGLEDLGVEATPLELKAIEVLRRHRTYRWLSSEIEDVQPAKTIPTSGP

Chain of NADH dehydrogenase [ubiquinone] 1 beta subcomplex subunit 11, mitochondrial (Q8HXG5 whole entry, one chain of several): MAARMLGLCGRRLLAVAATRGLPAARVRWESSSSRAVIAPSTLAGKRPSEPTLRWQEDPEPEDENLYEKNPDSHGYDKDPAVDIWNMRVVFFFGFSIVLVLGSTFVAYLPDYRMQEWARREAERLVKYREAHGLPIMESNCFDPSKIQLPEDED

With G5E543 the “listed as a hit” value [1] was “yes” and the “listed as a hit” value [2] was “yes”.

For A0A3Q1MBD7, the “listed as a hit” value [3] was “yes”.

For A8WFQ0, the “listed as a hit” value [4] was “yes”.
